Measurements published in PubChem BioAssay AID504734 (The Scripps Research Institute Molecular Screening Center, 2011).
The campaign covered roughly 340,000 compounds. About 730 (0.21%) were called active. This excerpt belongs to a sample that is enriched for actives. Values without a mark were called inactive.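 How the source made its calls: active means inhibition above the mean over all tested compounds plus 3 SD (cut at about 21% in these data); inactive means the rest.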

molecular target: Toll-like receptor 9 (Homo sapiens) + Myeloid differentiation primary response protein MyD88 (Homo sapiens) (UniProt Q9NR96+Q99836); assay: inhibitors of TLR9-MyD88 association in cells, primary screen, cell-based, CHO, BLA complementation, fluorescence (AID 504734); conditions: CHO BLA complementation TLR9-MyD88, CCF4 FRET ratio; at 4.98 µM; active compounds read high;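 further: 0% = DMSO only wells and 100% = clavulanate BLA inhibitor control wells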
Sequence (Q99836 whole entry, looked up): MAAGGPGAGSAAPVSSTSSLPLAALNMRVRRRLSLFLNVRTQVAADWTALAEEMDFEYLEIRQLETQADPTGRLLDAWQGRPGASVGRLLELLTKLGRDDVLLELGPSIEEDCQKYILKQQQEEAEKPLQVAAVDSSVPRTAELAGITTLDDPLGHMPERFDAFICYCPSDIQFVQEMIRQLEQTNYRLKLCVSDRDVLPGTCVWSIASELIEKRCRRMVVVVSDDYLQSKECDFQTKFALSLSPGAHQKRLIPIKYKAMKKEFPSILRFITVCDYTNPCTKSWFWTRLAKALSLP
Sequence (Q9NR96 whole entry, looked up): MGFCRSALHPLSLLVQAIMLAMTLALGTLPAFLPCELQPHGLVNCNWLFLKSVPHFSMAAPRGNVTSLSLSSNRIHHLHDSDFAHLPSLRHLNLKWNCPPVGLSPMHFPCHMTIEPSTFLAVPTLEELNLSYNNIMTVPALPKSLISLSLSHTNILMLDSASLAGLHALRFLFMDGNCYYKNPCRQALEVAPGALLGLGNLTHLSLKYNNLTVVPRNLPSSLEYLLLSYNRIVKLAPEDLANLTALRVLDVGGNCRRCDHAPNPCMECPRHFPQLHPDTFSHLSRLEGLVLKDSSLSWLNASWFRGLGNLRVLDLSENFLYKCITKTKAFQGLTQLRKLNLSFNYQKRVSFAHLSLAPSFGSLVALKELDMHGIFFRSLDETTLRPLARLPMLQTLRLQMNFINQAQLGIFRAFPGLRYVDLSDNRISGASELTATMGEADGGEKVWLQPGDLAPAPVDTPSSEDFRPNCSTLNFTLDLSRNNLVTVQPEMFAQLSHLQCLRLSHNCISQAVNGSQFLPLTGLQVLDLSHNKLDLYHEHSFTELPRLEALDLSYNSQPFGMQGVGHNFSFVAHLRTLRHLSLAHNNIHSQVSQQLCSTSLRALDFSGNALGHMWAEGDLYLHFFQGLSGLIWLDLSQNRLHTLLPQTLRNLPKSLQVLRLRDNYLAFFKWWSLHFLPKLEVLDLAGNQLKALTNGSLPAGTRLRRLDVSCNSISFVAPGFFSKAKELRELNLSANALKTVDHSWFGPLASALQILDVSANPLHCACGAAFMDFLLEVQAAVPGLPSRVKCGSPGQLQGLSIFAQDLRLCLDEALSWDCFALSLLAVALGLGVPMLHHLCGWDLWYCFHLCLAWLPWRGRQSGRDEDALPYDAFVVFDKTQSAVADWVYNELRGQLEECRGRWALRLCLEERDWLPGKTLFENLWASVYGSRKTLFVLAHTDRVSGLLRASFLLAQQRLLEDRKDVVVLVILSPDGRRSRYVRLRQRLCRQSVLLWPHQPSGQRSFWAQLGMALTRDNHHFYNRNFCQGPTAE

With `COc1ccc(-c2nc3cnccn3c2NC2CCCCC2)cc1-c1cccc(Cl)c1` as the compound, how does the inhibition read?
The inhibition was 40.9% (active).

With `CCCc1cc(=O)oc2c(C)c(OCC(=O)Nc3ccccn3)ccc12` as the compound, how does the inhibition read?
Its inhibition is 6.85%.

How did the inhibition turn out when `CCN(CC)C(=O)C1=C(C)N(Cc2ccc(OC)cc2)C(=O)C(CC(=O)NCc2ccco2)C1` (stereo not drawn) was run?
The inhibition was 7.39%.

Which inhibition does the source give for `O=C(C[C@H]1C[C@H]2c3cc(NS(=O)(=O)c4ccc(F)cc4)ccc3O[C@H]2[C@H](CO)O1)NCc1cc(F)ccc1F` here?
The inhibition was -5.81%.

For `O=S(=O)(c1cccc(C(F)(F)F)c1)N1c2ccccc2-n2cccc2C1c1cccnc1` (stereo not drawn), which inhibition is on record?
Its inhibition is 2.97%.

For `O=C(COC(=O)c1c2c(nc3ccccc13)CCCC2)c1ccc(Br)s1`, which inhibition is on record?
Its inhibition is -5.16%.

With `OCCNc1nc(Nc2ccc(Cl)c(Cl)c2)nc2ccccc12` as the compound, how does the inhibition read?
Its inhibition is -0.91%.

Which inhibition does the source give for `CNC(=S)N/N=C/c1ccc(OCc2ccccc2)c(Br)c1` here?
The inhibition was 29.9% (active).

Which inhibition does the source give for `CCn1c(SCC(=O)N2CCCC2=O)nc2ccccc21` here?
Its inhibition is -8.17%.

With `O=C(NCCN1CCOCC1)C1CCN(S(=O)(=O)c2ccccc2)CC1` as the compound, how does the inhibition read?
Its inhibition is -8.07%.

With `CC1(C)CN(Cc2cccnc2)C(=O)[C@H]1CC(=O)Nc1ccc(Br)cc1` as the compound, how does the inhibition read?
The inhibition was -3.44%.

How did the inhibition turn out when `CCN(CC)CCCC(C)n1c2nc(=O)[nH]c(=O)c-2nc2cc(Cl)ccc21` (stereo not drawn) was run?
The inhibition was 22.6% (active).

For `NC1=CC(=O)C(=O)c2cccnc21`, which inhibition is on record?
Its inhibition is -3.3%.

`COc1cc(C(=O)N2C(=O)c3cccc(N)c3C2=O)cc(OC)c1OC` was tested. Which inhibition did it give?
The inhibition was 20.9% (active).

With `COCOCCn1cc(CN2CCS(=O)(=O)N(Cc3ccc(-c4ccc(OC)cc4)cc3)C(CC(C)C)C2=O)nn1` (stereo not drawn) as the compound, how does the inhibition read?
The inhibition was -1.5%.

For `Cc1cc(C)c2c(=O)n3c(nc2c1)C(CC(C)C)NC(=O)c1cc2ccccc2cc1-3` (stereo not drawn), which inhibition is on record?
Its inhibition is 9.57%.

How did the inhibition turn out when `CN1CCN(c2ccncc2S(=O)(=O)N2CCCC2)CC1` was run?
The inhibition was 3.95%.

For `O=[N+]([O-])c1ccc(C(S(=O)(=O)Cc2ccccc2)S(=O)(=O)Cc2ccccc2)cc1`, which inhibition is on record?
The inhibition was 2.65%.

For `Nc1cc(=O)c2[nH]cnc2[nH]1`, which inhibition is on record?
The inhibition was 2.53%.

For `O=[N+]([O-])c1ccc(N=NNc2ccc([N+](=O)[O-])cc2)cc1`, which inhibition is on record?
The inhibition was -10.5%.

How did the inhibition turn out when `Cc1ccc(C(=O)NC(C)C(c2cccs2)N2CCOCC2)cc1C` (stereo not drawn) was run?
The inhibition was -1.7%.

With `C[C@H]1CN([C@@H](C)CO)C(=O)CCCn2nncc2CO[C@@H]1CN(C)Cc1ccc(Oc2ccccc2)cc1` as the compound, how does the inhibition read?
Its inhibition is 0.54%.

How did the inhibition turn out when `CC1CC(C)CN(S(=O)(=O)c2cccc(C(=O)N3C(=O)c4cccc(N)c4C3=O)c2)C1` (stereo not drawn) was run?
The inhibition was -15.2%.

`Cc1ccc(C(=O)OCC(=O)NC2CCCCCCC2)cc1C` was tested. Which inhibition did it give?
Its inhibition is -1.15%.

Which inhibition does the source give for `O=C1CCC(C(=O)OCC(=O)Nc2ccc(OC(F)F)cc2)=NN1` here?
Its inhibition is -4.91%.

`C[C@H](CO)N1C[C@H](C)[C@@H](CN(C)C(=O)c2cnccn2)Oc2ncc(Br)cc2C1=O` was tested. Which inhibition did it give?
The inhibition was -6.82%.

`Cc1[nH]c2ccccc2c1C(=O)C(=O)NCc1nnnn1-c1cccc(F)c1` was tested. Which inhibition did it give?
The inhibition was 7.75%.

Which inhibition does the source give for `CN(Cc1ccccc1)C(=O)c1cccc(C(=O)N(C)Cc2ccccc2)c1` here?
The inhibition was -10.2%.

For `O=C(COC(=O)/C=C/c1cccs1)NC1CCCCC1`, which inhibition is on record?
Its inhibition is 2.5%.

`COc1ccc(CCNC(=O)CN(c2ccccc2)S(=O)(=O)c2ccccc2)cc1` was tested. Which inhibition did it give?
The inhibition was 0.66%.

How did the inhibition turn out when `Cc1cc2c3ccccc3[nH]c(=O)n2n1` was run?
The inhibition was 1.06%.

For `O=C(COC(=O)/C=C/c1ccc(Cl)cc1)NC1CCS(=O)(=O)C1` (stereo not drawn), which inhibition is on record?
The inhibition was -13.5%.

How did the inhibition turn out when `Cc1sc2ncnc(SCC(=O)NC3CCS(=O)(=O)C3)c2c1C` (stereo not drawn) was run?
The inhibition was -4.28%.

Which inhibition does the source give for `Clc1ccc2c(c1)C1=C(C(c3ccncc3)O2)C(c2ccc(Br)cc2)n2ncnc2N1` (stereo not drawn) here?
The inhibition was -8.31%.

With `CS(=O)(=O)c1sc2nc(-c3ccccc3)cc(-c3ccccc3)c2c1N` as the compound, how does the inhibition read?
The inhibition was 21.5% (active).

Which inhibition does the source give for `O=C(O)c1ccccc1Cc1ccc(F)c2ccccc12` here?
The inhibition was 0.89%.

`CC1CCCC(C)N1C(=O)COC(=O)c1ccccc1C(=O)c1ccccc1` (stereo not drawn) was tested. Which inhibition did it give?
Its inhibition is -3.35%.

For `CN1OC[C@@H]2CN[C@H](c3ccc(-c4ccccc4)cc3)C[C@@H]21`, which inhibition is on record?
Its inhibition is 8.78%.

For `S=C(NN=Cc1ccccn1)Nc1ccccn1`, which inhibition is on record?
The inhibition was 10.2%.

`O=C(O)/C=C/c1ccc(S(=O)(=O)N2CCCCCC2)cc1` was tested. Which inhibition did it give?
The inhibition was -16.4%.

With `O=C1c2cccc3c([N+](=O)[O-])ccc(c23)C(=O)N1CC1CCCO1` (stereo not drawn) as the compound, how does the inhibition read?
Its inhibition is 56.9% (active).

Which inhibition does the source give for `O=[N+]([O-])c1c(NCCO)cc(Sc2nc3ccccc3s2)c2nonc12` here?
Its inhibition is 43.3% (active).

Which inhibition does the source give for `O=C(CSc1ccc(Cl)cc1)NC1CC1` here?
Its inhibition is -15.8%.

How did the inhibition turn out when `COC(=O)N(C)C[C@@H]1OCc2cnnn2CCCC(=O)N([C@@H](C)CO)C[C@@H]1C` was run?
Its inhibition is -7.29%.

`CN(c1ccccc1)S(=O)(=O)c1ccc(C(=O)NCc2cccnc2)cc1` was tested. Which inhibition did it give?
Its inhibition is 7.85%.

For `COc1ccccc1-c1n[nH]nc1C1=CC(=O)CC(C)(C)C1`, which inhibition is on record?
The inhibition was 9.73%.

`Cc1nc2ccccc2nc1CC(O)(c1ccccc1)c1ccccc1` was tested. Which inhibition did it give?
The inhibition was 2.03%.

For `Cc1cc2oc3ccc(NCCC4CCCN4C)cc3c(=O)c2cc1C` (stereo not drawn), which inhibition is on record?
The inhibition was 24.9% (active).

How did the inhibition turn out when `O=C(CCN1CCN(C/C=C/c2ccccc2)CC1)Nc1ccccc1Cl` was run?
The inhibition was 2.63%.

For `COc1ccccc1C1CCN(c2ccc([N+](=O)[O-])cn2)CC1`, which inhibition is on record?
The inhibition was -2.92%.

With `CCCCCCN1C[C@@H](O)[C@H](n2cc(COC(=O)c3ccccc3)nn2)C[C@@H]1c1ccc(Cl)cc1` as the compound, how does the inhibition read?
Its inhibition is -2.39%.

How did the inhibition turn out when `C[C@H](O)[C@@H]1C(=O)N2CCc3c([nH]c4ccccc34)[C@@H]2C[C@@H]1N(C)C(=O)Nc1ccc(F)cc1` was run?
Its inhibition is -0.01%.

How did the inhibition turn out when `CCOc1ccc(C2=CC(c3ccccc3)n3ncnc3N2)cc1` (stereo not drawn) was run?
Its inhibition is 33.7% (active).

With `COc1ccc(S(=O)(=O)N2CCCCC2)cc1C(=O)NC1CCS(=O)(=O)C1` (stereo not drawn) as the compound, how does the inhibition read?
The inhibition was -5.76%.

`Cc1ccc(S(=O)(=O)N2CCOCC2)cc1NC(=O)c1ccncc1` was tested. Which inhibition did it give?
The inhibition was -10.3%.

`O=C(NCCCNCc1ccccc1)c1ccc(/C=N/O)nc1` was tested. Which inhibition did it give?
The inhibition was -3.77%.

`COc1cc(C(=O)N2CCN(C)CC2)cc(OC)c1OC` was tested. Which inhibition did it give?
Its inhibition is 8.16%.

For `COc1ccc([C@H]2N[C@]3(CCCN(Cc4ccco4)C3=O)[C@H]3C(=O)N(C)C(=O)[C@@H]23)cc1`, which inhibition is on record?
Its inhibition is -4.25%.

How did the inhibition turn out when `CCCCCCN1C[C@H](O)[C@@H](n2cc(C3CC3)nn2)C[C@@H]1c1ccc(Cl)cc1` was run?
The inhibition was 2.49%.

For `CN(C)C(CNC(=O)c1cc(Br)c(Br)s1)c1ccco1` (stereo not drawn), which inhibition is on record?
The inhibition was 6.8%.

With `O=c1[nH]c2ccccc2n1C1CCN(CCOc2ccccc2)CC1` as the compound, how does the inhibition read?
The inhibition was -9.37%.

With `Nc1cc(C(=O)N2CCN(c3ccccc3Cl)CC2)ccc1N1CC2CC(C1)c1cccc(=O)n1C2` (stereo not drawn) as the compound, how does the inhibition read?
The inhibition was -8.79%.

Which inhibition does the source give for `O=C(COC(=O)c1c2c(nc3ccccc13)/C(=C\c1cccs1)CCC2)Nc1ccccc1Cl` here?
Its inhibition is 22% (active).

`COc1ccccc1/C=C/C(=O)OCC(=O)NC1CCCCCC1` was tested. Which inhibition did it give?
Its inhibition is 22.6% (active).

With `CC1(c2cccc(Br)c2)NC(=O)N(CC(=O)NCCC2=CCCCC2)C1=O` (stereo not drawn) as the compound, how does the inhibition read?
The inhibition was 3.69%.

Which inhibition does the source give for `COc1cc2[nH]c(O)c(C=O)c2cc1OC` here?
The inhibition was -8.58%.

`O=[N+]([O-])c1cccc(/C=N/Nc2ncc(Br)cn2)c1` was tested. Which inhibition did it give?
The inhibition was -10.4%.

For `Brc1ccc(C2=CC(c3ccco3)n3ncnc3N2)cc1` (stereo not drawn), which inhibition is on record?
The inhibition was 30.4% (active).

Which inhibition does the source give for `CC1(C)CC(=O)C(C2c3ccccc3S(=O)(=O)c3ccccc32)C(=O)C1` here?
The inhibition was 22.1% (active).

`Nc1c(C(=O)c2cccs2)sc2nsc(SCCN3CCCCC3)c12` was tested. Which inhibition did it give?
Its inhibition is 31.4% (active).

`Cc1ccc(Cc2c(-c3ccc(C)cc3)nc3c4ccccc4ccn23)cc1` was tested. Which inhibition did it give?
Its inhibition is 0.71%.

How did the inhibition turn out when `Cc1ccc2cccc([N+](=O)[O-])c2n1` was run?
The inhibition was 4.24%.

`C[C@H](CO)N1C[C@H](C)[C@@H](CN(C)C(=O)C2CCCCC2)OCc2cnnn2CCCC1=O` was tested. Which inhibition did it give?
Its inhibition is 1.13%.

Which inhibition does the source give for `NS(=O)(=O)c1ccc(NC(=O)COC(=O)c2ccco2)cc1` here?
The inhibition was -0.62%.

How did the inhibition turn out when `N#CCCN(C(=S)Nc1ccc(Cl)c(Cl)c1)C1CCCCC1` was run?
The inhibition was 11.8%.

`COc1cccc(C=CC(=O)C=CC=Cc2ccccc2)c1` was tested. Which inhibition did it give?
Its inhibition is -5.47%.

How did the inhibition turn out when `Cn1nc(N)c2ncc(C(Cl)(Cl)Cl)nc21` was run?
Its inhibition is -17.4%.

`NC(=O)c1ccc(NC(=O)COC(=O)c2c3c(nc4ccccc24)/C(=C\c2ccc4c(c2)OCO4)CCC3)cc1` was tested. Which inhibition did it give?
The inhibition was 8.83%.

Which inhibition does the source give for `O=C(O)COc1ccc(/C=N/O)cc1Br` here?
Its inhibition is 7.44%.

`CCN1CCCC1CNC(=O)c1ccc2c(c1)NC(=O)/C(=C\c1ccccc1F)S2` (stereo not drawn) was tested. Which inhibition did it give?
The inhibition was 5.07%.

For `Cc1ccccc1C#CC1=CC(=O)CC(C)(C)C1`, which inhibition is on record?
The inhibition was 4.4%.

With `CC1(C)CC(=O)NC=C(c2ccccc2)C1` as the compound, how does the inhibition read?
The inhibition was -4.24%.

Which inhibition does the source give for `Nc1cccc2c1C(=O)N(Cc1nnc(-c3ccccc3Br)o1)C2=O` here?
Its inhibition is 21.2% (active).

With `Cc1cc2oc(=O)cc(CN3CCN(Cc4ccccc4)CC3)c2cc1C` as the compound, how does the inhibition read?
Its inhibition is -18.4%.

With `S=C(Nc1ccccc1)Nc1ccc2ccccc2c1` as the compound, how does the inhibition read?
The inhibition was -11.2%.

How did the inhibition turn out when `CC(C)N=C1CCCC1C(=S)SSC(=S)C1CCCC1=NC(C)C` (stereo not drawn) was run?
The inhibition was 6.42%.

How did the inhibition turn out when `COc1cccc2sc3cc(NCC[C@@H]4CCCN4C)ccc3c(=O)c12` was run?
The inhibition was 0.85%.

Which inhibition does the source give for `CSc1ncccc1C(=O)N1CCCC(Nc2ccc(F)c(F)c2)C1` (stereo not drawn) here?
The inhibition was -7.83%.
